Measurements published in PubChem BioAssay (NCATS).
Results filed as inconclusive are left out. Calls of active or inactive are those of the source. Calls come from the whole dose curve; as a rule, active = well fitted curve in the direction sought with a large enough effect; inconclusive = small, poorly fitted or top-dose-only effect, or another doubt; inactive = no such curve, though single readings can be large; an effect the other way counts as inactive or inconclusive.

How the values were obtained:
[1] = SDT Cancer Cell Toxicity qHTS against the NCATS CANVASS Library (AID 1347365); details: SDT dog glioma viability, ATP luminescence, 72 h; series mostly up to 46.1 µM;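 note: SDT canine glioma cells 500 per well in 1536 well plates; nearly all actives have a fitted effect of over 60% in size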
Outline: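 Dispense 500 SDT cells per well; pin-transfer compounds; incubate 72 hr at 37C, 5% CO2, 95% RH; add CellTiterGlo and read luminescence.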

[2] = KB-3-1 Cancer Cell Toxicity qHTS against the NCATS CANVASS Library (AID 1347366); details: KB-3-1 viability, CellTiter-Glo luminescence, 72 h; series mostly up to 46.1 µM; note: nearly all actives have a fitted effect of over 75% in size
Outline: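 Cytotoxicity toward KB-3-1 cells (500/well, DMEM + 10% FBS) was scored by CellTiter-Glo luminescence following 72 hr exposure at 37C, with bortezomib titrated as control.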

[3] = qHTS for ATAD5 Agonist screened against the NCATS CANVASS Library (AID 1347367); details: HEK293T ATAD5-luciferase reporter, luminescence, 16 h; series mostly up to 46.1 µM;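 note: luciferase reporter driven by ATAD5 which rises upon DNA damage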
Outline: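 Genotoxicity was scored as increased ATAD5-luciferase luminescence in HEK293T after 16hr of exposure, with cell viability measured by fluorescence beforehand in the same well.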

[4] = G06 Cancer Cell Toxicity qHTS against the NCATS CANVASS Library (AID 1347368); details: G06 dog glioma cells, viability ATP luminescence, 72 h; series mostly up to 46.1 µM; note: nearly all actives have a fitted effect of over 60% in size
Outline: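 Cytotoxicity toward canine glioma G06 cells is scored from cellular ATP via luminescence after 72 hr compound exposure at 500 cells/well.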

[5] = MCF7 Cancer Cell Toxicity qHTS against the NCATS CANVASS Library (AID 1347369); details: MCF7 viability, ATP luminescence (CellTiter-Glo), 72 h; at 46 µM (top of the series)
Outline: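 This 72 hr qHTS scored MCF7 viability by CellTiterGlo luminescence, with 500 cells/well; bortezomib titration ran as control.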

[6] = qHTS for ATAD5 Antagonist screened against the NCATS CANVASS Library (AID 1347370); details: HEK293T-ATAD5-luc, 5-FUrd stimulated, luminescence, 16 h; series mostly up to 46.1 µM;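 note: HEK293T cells carrying an ATAD5 luciferase reporter co-treated with 10 µM 5-fluorouridine; nearly all actives have a fitted effect of over 65% in size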
From the text: Natural products and their derivatives continue to be wellsprings of nascent therapeutic potential. However, many laboratories have limited resources for biological evaluation, leaving their previously isolated or synthesized compounds largely or completely untested. To address this issue, the Canvass library of natural products was assembled (https://tripod.nih.gov/canvass), in collaboration with academic and industry researchers, for quantitative high-throughput screening (qHTS) across a diverse set of cell-based and biochemical assays. The pure (>85% purity by liquid chromatography/mass spectrometry [LC/MS]) Canvass library of 346 natural products were submitted by 45 academic laboratories and companies around the world. We collected pure natural products to circumvent deconvolution and structure elucidation due to time and resource limitations. The library was formatted into 1536-well plates and evaluated in 50 qHTS (in an 11-pnt concentration series) bioassays with broad scope of disease-relevant mechanisms. The resulting data set from 50 different assays was then systematically analyzed to identify overall trends and specific natural products with interesting biological activities. Reported herein are the results of each individual qHTS and their corresponding assay protocol. Human ATAD5 is a biomarker for identifying gentoxic compounds because ATAD5 protein levels increase post-transcriptionally in response to DNA damage. A cell-based assay is used to detect DNA damage inducers and genotoxic compounds as well. The assay is based upon a luciferase reporter gene under control of ATAD5 that has been stably integrated into HEK 293T cells. Luminescence intensity is proportional to ATAD5 expression. […]
ATAD5 Agonist assay protocol: 1. […] A first readout of fluorescence signal was acquired via the ViewLux (PerkinElmer) plate reader using filter sets for AFC (380-400nmEx/505Em) and 1 second exposure setting. […] 8.#A second readout of luminescence signal was acquired via the ViewLux plate reader using a clear emission filter, 10 second exposure setting.

[7] = J3T Cancer Cell Toxicity qHTS against the NCATS CANVASS Library (AID 1347371); details: J3T dog glioma viability, ATP luminescence, 72 h; series mostly up to 46.1 µM
Outline: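 Viability of the J3T glioma line from dog is scored by ATP luminescence after a 72 hr incubation with natural products.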

[8] = biological target: Nuclear receptor subfamily 1 group I member 3 (Homo sapiens) (UniProt Q14994); assay: qHTS for Constitutive Androstane Receptor (CAR) Antagonist screened against the NCATS CANVASS Library (AID 1347372); details: HepG2-hCAR-CYP2B6 luciferase, CITCO-stimulated antagonist mode; series mostly up to 46.1 µM;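 note: cells stimulated with 50 nM CITCO agonist so inhibition reflects antagonism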
Outline: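 HepG2 cells stably carrying hCAR and a CYP2B6-2.2kb luciferase reporter were exposed to compounds plus 50 nM CITCO for 24hr at 37C. CAR activity was read by ONE-Glo luminescence, with viability measured first by CellTiter-Fluor.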

[9] = biological target: Nuclear receptor subfamily 1 group I member 3 (Homo sapiens) (UniProt Q14994); assay: qHTS for Constitutive Androstane Receptor (CAR) Agonist screened against the NCATS CANVASS Library (AID 1347373); details: HepG2-hCAR-CYP2B6 luciferase reporter, ONE-Glo luminescence; series mostly up to 46.1 µM;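 note: every well also contained 1.5 µM PK11195 alongside the test compound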
Outline: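 CAR agonism is scored as CYP2B6-promoter luciferase induction in a double-stable transfected HepG2 line, where 1.5uM PK11195 is included in each well. Compounds were tested over a 24hr exposure.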

[10] = qHTS for Hypoxia signaling pathway (HIF-1) antagonists against the NCATS CANVASS Library (AID 1347374); details: HRE-bla ME-180 cells, HIF-1 beta-lactamase reporter, CoCl2; note: potency is the fitted concentration of half-maximal effect; nearly all actives have a fitted effect of over 60% in size
From the text: Natural products and their derivatives continue to be wellsprings of nascent therapeutic potential. However, many laboratories have limited resources for biological evaluation, leaving their previously isolated or synthesized compounds largely or completely untested. To address this issue, the Canvass library of natural products was assembled (https://tripod.nih.gov/canvass), in collaboration with academic and industry researchers, for quantitative high-throughput screening (qHTS) across a diverse set of cell-based and biochemical assays. […] We collected pure natural products to circumvent deconvolution and structure elucidation due to time and resource limitations. The library was formatted into 1536-well plates and evaluated in 50 qHTS (in an 11-pnt concentration series) bioassays with broad scope of disease-relevant mechanisms. The resulting data set from 50 different assays was then systematically analyzed to identify overall trends and specific natural products with interesting biological activities. […] The compounds were also tested for auto fluorescence that may interfere with the biological target readout resulting in potential false positives and/or negatives. […]
HIF-1 antagonist assay protocol: 1. […] The fluorescence intensity was obtained using the EnVision (PerkinElmer, Shelton, CT) plate reader using a 405 nm excitation, and 460 and 530 nm emission filters. […]

Measured: Potency

Sequence of Nuclear receptor subfamily 1 group I member 3 (Homo sapiens) (Q14994 whole entry, looked up): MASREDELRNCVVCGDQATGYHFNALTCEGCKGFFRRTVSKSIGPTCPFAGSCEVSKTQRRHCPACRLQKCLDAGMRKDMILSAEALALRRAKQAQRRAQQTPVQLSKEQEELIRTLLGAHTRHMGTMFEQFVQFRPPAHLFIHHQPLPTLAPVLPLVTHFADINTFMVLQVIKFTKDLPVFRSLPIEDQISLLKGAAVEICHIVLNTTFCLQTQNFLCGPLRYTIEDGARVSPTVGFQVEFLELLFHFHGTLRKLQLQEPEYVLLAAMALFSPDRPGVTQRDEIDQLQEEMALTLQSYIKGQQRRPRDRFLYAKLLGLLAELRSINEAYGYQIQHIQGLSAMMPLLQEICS

O=c1cc(-c2ccccc2)oc2cc(O)c(O)c(O)c12
not listed: [10]
inactive: all other assays above

O=C(O)C(O)Cc1ccc(O)c(O)c1 (configuration not stated)
active: [10] 8.38 µM
not listed: [5]
inactive: all other assays above

COC(=O)[C@@H]1[C@H]2C[C@H]3c4[nH]c5ccccc5c4CCN3C[C@@H]2CC[C@@H]1O
not listed: [10]
inactive: all other assays above
